Numbering of substitutions follows the chain as printed. Over roughly 24,000 sequences, “enrichment r” has its median near 0.99; the highest 2% begin near 3.7. The sample holds the highest values, similar sequences and a random draw of the others, so the mix is not that of the screen.

B1: 83126405_83126525_1642_CDS_ENSMUSG00000058881_ENSMUST00000071233|mouse|control|control (ssRNA)
RNA: GGGAGUUCUACAGUCCGACGAUCCCGGGGAUCAAGGUGGCCAGAAAGCAUGGGGUCCCCAGGUACACUGGCCCUCUUCCUCGGGGGAGCUUGGGUAGCCGGAGCAUCCUGUUCACGCUUGCGUUUUUCCUGGCUCACCAGUAUCAACAGAGGAUUGAGCAUCA
B2: chr7:54825262:54825263:-_ENSG00000132432_ENST00000352861|hu_hu|hu_hu_hu_mus_False|18_38 (ssRNA)
RNA: GGGAGUUCUACAGUCCGACGAUCCUGCCGGCUGGGCUCCACAAACUGCAUUACCUGAUCCAUGUUUGUUGGAUGGCGGAUUGAGAGCGUAGAGACAACGUAGCACUGAGAGAACCGGAUGGAGGCCAACCGGAAGCUGGCAACCAACAGAGGAUUGAGCAUCA
B3: chr2:42543136:42543137:+_ENSG00000143924_ENST00000318522|hu_mus|FALSE|FALSE (ssRNA)
RNA: GGGAGUUCUACAGUCCGACGAUCAUCUACUGAGUAGCGCAUCACAGACAGCUGCUCAUUGCCAUCCGUGUGGAUUGACACCAGAUCUCUUGUUUCUGCAUCCAGAACAAACCACCUGCCUGAGUGCGUUCCAAUGGCUACCACCAACAGAGGAUUGAGCAUCA
B4: chr19:8913615:8913616:-_ENSMUSG00000071658_ENSMUST00000096259|mus_hu|mus_mus_mus_hu_False|48_78 (ssRNA)
RNA: GGGAGUUCUACAGUCCGACGAUCAGGGUACCAAAACCUUCUGCCUGAAAUGGGUGCCCCACCCUGCAGGGAGUUGCAGCUGAAAGUAUCCGUAGCAGAAGCAGUGACUAUACGAAAGGAGGCCCCUGGGGAGGGCCAGGCCAGCAACAGAGGAUUGAGCAUCA
B5: chr12:8945443:8945444:+_ENSMUSG00000020585_ENSMUST00000020909|mus_mus|motif|central (ssRNA)
RNA: GGGAGUUCUACAGUCCGACGAUCUGGAAACGUACAAAUGAGAAGCAUGCAACCAUCAUCUUCCACAGUCAAGUCAAACUGCGGUUUCUCUCUCUCUCCUGUUUCAUAGAGCUGGAAACUGCAGGUGUUAUACCCAACCUAUUCCAACAGAGGAUUGAGCAUCA
B6: 117863777_117864697_1263_CDS_ENSMUSG00000017715_ENSMUST00000132676|mouse|control|control (ssRNA)
RNA: GGGAGUUCUACAGUCCGACGAUCGCGGUCCUGGCGGUUGGUGAAGUAUGAGUCACUCAGGUUUGCACCACUCAGGAUGACGUUGUUGUCAAAGAGGUACACCUUGAUGUGCUGGAGGCCGAUGGUCUCAUUGAAGCGCUCAGGCAACAGAGGAUUGAGCAUCA
B7: chr6:41757443:41757444:+_ENSG00000214736_ENST00000398881|hu_mus|hu_hu_hu_mus_False|58_58 (ssRNA)
RNA: GGGAGUUCUACAGUCCGACGAUCGAACCGUGCAGAGGCAACAUCUCAGCCGACACUGGGGGAUGGGGGGGCAGUGGGAAACUAGGCAGGCAAGGAGAGGGAGUCAACUUCAGCUGCCACUCAGGUAGGAUCUUGUGGUCACAGCAACAGAGGAUUGAGCAUCA
B8: chr6:41757443:41757444:+_ENSG00000214736_ENST00000398881|hu_mus|hu_hu_hu_mus_False|18_28 (ssRNA)
RNA: GGGAGUUCUACAGUCCGACGAUCGAACCGUGCAGAGGCAACAUCUCAGCCGACACUGGGGGAUGGGGGGGCAGUGGGGGGGGGUUCAGGCAAGGAGAGGGAGUCAACCCAUCUGAAUCAAACUUCAGGAUCUUGUGGUCACAGCAACAGAGGAUUGAGCAUCA
B9: chr6:41757443:41757444:+_ENSG00000214736_ENST00000398881|hu_mus|hu_hu_hu_mus_False|28_28 (ssRNA)
RNA: B8 RNA with U117C, C118A, A119C, A120U, A121C, C122A, U123G, U124G, C125U
B10: 66332798_66333947_12362_CDS_ENSMUSG00000038664_ENSMUST00000042824|mouse|control|control (ssRNA)
RNA: GGGAGUUCUACAGUCCGACGAUCUUCACCACUUUCUGUCAAGGCCAUUGAGUGCCCAUCUGAGCCACAGGAAGUCACCAGCUGGGUCACCACAAAACCUUGUAGGGCUGAAAUCACAGUCAGCACAUGAAGGUCGUCUGAAUUCAACAGAGGAUUGAGCAUCA
B11: chr10:77750680:77750681:-_ENSMUSG00000001211_ENSMUST00000139282|mus_hu|FALSE|FALSE (ssRNA)
RNA: GGGAGUUCUACAGUCCGACGAUCGCGGCGGUAGAGCUGCUUGCUGACCGGCCAGAGCGCCAGCGUGCACAGCUGGACGAAGUUGAUGACCAGACCACUCACCACGAAGACAAAGCCGACCAGCAGGUGCAGCACGAACUGGGUCAACAGAGGAUUGAGCAUCA
B12: chr10:127876205:127876206:+_ENSMUSG00000025373_ENSMUST00000096386|mus_mus|FALSE|FALSE (ssRNA)
RNA: GGGAGUUCUACAGUCCGACGAUCGGGGCCACCGAGGCAACACAGACACCCUCUUGAGGCAGUGCCGUUCUGGAUCAGCAGAGCCAGACAGCAGCUUCCUGCUGAGUGUACGAACACCAGUGCUCUCACGCCCACCCCUUCCUUCAACAGAGGAUUGAGCAUCA
B13: chr6:41757443:41757444:+_ENSG00000214736_ENST00000398881|hu_mus|hu_hu_hu_mus_False|28_38 (ssRNA)
RNA: GGGAGUUCUACAGUCCGACGAUCGAACCGUGCAGAGGCAACAUCUCAGCCGACACUGGGGGAUGGGGGGGCAGUGGGGGGGGGUUCAGGCAAGGAGAAGAAAAGUGCCCAUCUGAACACUCAGGUAGGAUCUUGUGGUCACAGCAACAGAGGAUUGAGCAUCA
B14: chr6:41757443:41757444:+_ENSG00000214736_ENST00000398881|hu_mus|hu_hu_hu_mus_False|1_38 (ssRNA)
RNA: GGGAGUUCUACAGUCCGACGAUCGAACCGUGCAGAGGCAACAUCUCAGCCGACACUGGGGGAUGGGGGGGCAGUGGGGGGGGGUUCAGGCAAGGAGAAGAAAAGUGCUUCAGCUGCCACUCAGGUAGGAUCUUGUGGGGCACACAACAGAGGAUUGAGCAUCA
B15: 53565353_53565853_12282_CDS_ENSG00000086758_ENST00000262854|human|control|control (ssRNA)
RNA: GGGAGUUCUACAGUCCGACGAUCCCCAUCAGCAAGGUGGGUCGUGGACUGCCGUAGGAUCUGGUUUAACACAGUGCGGUGAGUCUCUGCAAAGCGAAGGAACUUCUGUGUGUCAGGGGGCAGGCUUGAGGAGAUGUGCAUAGACAACAGAGGAUUGAGCAUCA
B16: chr6:41757443:41757444:+_ENSG00000214736_ENST00000398881|hu_mus|hu_hu_hu_mus_False|1_68 (ssRNA)
RNA: GGGAGUUCUACAGUCCGACGAUCGAACCGUGCAGAGGCAACAUCUCAGCCGACACUGGGGGAUGGGGGAACAAAAGGGGGGGGUUCAGGCAAGGAGAGGGAGUCAACUUCAGCUGCCACUCAGGUAGGAUCUUGUGGGGCACACAACAGAGGAUUGAGCAUCA
B17: chr7:133639990:133639991:-_ENSMUSG00000032637_ENSMUST00000167759|mus_hu|FALSE|FALSE (ssRNA)
RNA: GGGAGUUCUACAGUCCGACGAUCGGUAGAGAGUUCUUUUACAUCUGUGGGGGCCAGGGAGAUCUUUGGAGAAGCUGGAGAAAUGGAGCCCACUCCAGGAUCUGAGACUGAUGAGGUCACAGGGAUGGAGGCUGAAGAGGUUGGCAACAGAGGAUUGAGCAUCA
B18: chr15:43699750:43699751:-_ENSG00000067369_ENST00000382044|hu_hu|motif|central (ssRNA)
RNA: GGGAGUUCUACAGUCCGACGAUCACACUUCAGCACCGAGGCUGGGCAUGAGGGGUCCGUCACCACCACAUCAAAUACCCCGGAAGCAAUAUCUUUGUUAUGGGCACUUGAAUGGUGCUGCUUCACAGAGGCUGCACCACCAGUCAACAGAGGAUUGAGCAUCA
B19: 112904347_112904467_7746_CDS_ENSMUSG00000036862_ENSMUST00000078482|mouse|control|control (ssRNA)
RNA: GGGAGUUCUACAGUCCGACGAUCUGUGGCCUCCAGGGUGAGCAGGGUGGAACCAGGGGGCAAAUCUUCAGACACAGCAACACGGUAGUGUGGCAAUGUGAAGCUUGGGGCAUGGUCAUUCUGGUCCUUCAGCUGCACAUGCACCAACAGAGGAUUGAGCAUCA
B20: chrX:40988281:40988282:+_ENSG00000124486_ENST00000378308|hu_mus|FALSE|FALSE (ssRNA)
RNA: GGGAGUUCUACAGUCCGACGAUCUUCAAUCUGUGGAGGAGCAUCACCUUGACCUUGCUCAUCAGGAGGAGUUGCAGGGGAAUUUUCAUUGGACGAAUCAGGCGAUGAAGUCUGAUUCUGUUGGAGGGGGGGCUGAGACUGUCCCAACAGAGGAUUGAGCAUCA
B21: chr6:17872010:17872011:+_ENSMUSG00000029534_ENSMUST00000127322|mus_mus|motif|central (ssRNA)
RNA: GGGAGUUCUACAGUCCGACGAUCUCACUGUCUCCUCUCUUCAGGAUGUGUUCUGGUGGGAGGAUUAAGCUUUUCAUUUCGGGUAGAUAUUUUGGCACGUGUGGAUUAAAUUCCACAGCUCUGUGGAUGGCUUCUACUGCAUUCCAACAGAGGAUUGAGCAUCA
B22: chr9:37441256:37441257:-_ENSG00000168795_ENST00000307750|hu_hu|FALSE|FALSE (ssRNA)
RNA: GGGAGUUCUACAGUCCGACGAUCAGGCCCAGCCUCUGGACUCAACAAAUAGGGGGCCUCACUCUCCAGCCUGCAGUCACUAGUGGUGUUUGGAAUAUUAUCAUCAUUGUUCUGAUUUGCAGUAAAGUUAUUUCCUCUGCUCUUCAACAGAGGAUUGAGCAUCA

This assay addresses T1, UNK ZnF1-3 (human, UniProt Q9C0B0 31-174).
T1 sequence: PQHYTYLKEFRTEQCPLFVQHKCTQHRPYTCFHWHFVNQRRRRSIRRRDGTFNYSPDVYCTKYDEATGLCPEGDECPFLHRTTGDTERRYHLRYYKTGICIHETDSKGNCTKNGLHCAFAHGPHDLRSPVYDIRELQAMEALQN
Briefly: nsRBNS (natural sequence RNA bind-n-seq); RBNS binding buffer (assumed for nsRBNS): 25 mM Tris pH 7.5, 150 mM KCl, 3 mM MgCl2, 0.01% Triton X-100, 500 ug/ml BSA, 20 U/ml SUPERase-In, 4 C; UNK is unkempt and MSI1 is Musashi-1; names of the RNAs are library labels; protein concentration not given here; high values mean tight binding.
B1 came in with a binding signal of 0.53 enrichment R.
The molecule B2 showed a binding signal of 0.908 enrichment R.
With B3, the binding signal stood at 0.836 enrichment R.
B4 yielded a binding signal of 1.24 enrichment R.
As for B5, the binding signal came to 0.736 enrichment R.
In the case of B6, the binding signal came to 0.897 enrichment R.
With B7, the binding signal came to 2.2 enrichment R.
Turning to B8, the binding signal stood at 5.1 enrichment R.
For the molecule B9, the binding signal stood at 5.01 enrichment R.
The same measure for B10: 0.824 enrichment R.
The same measure for B11: 0.809 enrichment R.
B12 had a binding signal of 1.13 enrichment R.
Consider B13, for which the binding signal was determined as 3.96 enrichment R.
Turning to B14, the binding signal came out at 4.72 enrichment R.
In the case of B15, the binding signal stood at 1.49 enrichment R.
B16 returned a binding signal of 3.16 enrichment R.
For the molecule B17, the binding signal is 2.03 enrichment R.
The figure for B18 is 0.852 enrichment R; for B19 it is 1.43 enrichment R.
Molecule B20 came in with a binding signal of 1.31 enrichment R.
The molecule B21 returned a binding signal of 0.937 enrichment R.
The figure for B22 is 0.924 enrichment R.

Values taken from publication PMC12136788.
